# Reference: the supplement of paper PMC6522484
# ± gives the standard deviation of the averaged measurements.
# System: HCT116
# Test: cell viability (CellTiter-Glo) relative to plate median (fraction of plate median); higher = more viable cells
# Conditions: 5 µM; treatment time 24 h; reporter: TCF4/Wnt
# Outline: (§1)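 Library compounds, at a final 5 µM, stayed on reporter cells for 24 h. The cells were colorectal cancer lines stably transduced with lentiviral TCF/Wnt firefly luciferase reporters, seeded in 384-well plates 24 h before dosing. Firefly luciferase or CellTiterGlo luminescence from parallel plates was normalised to the plate median in webcellHTS2 (additive, no log transformation), and two independent replicates were averaged.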
row,Structure (SMILES),cell viability
1,CCOc1ccc2nc(S(N)(=O)=O)sc2c1,0.896 ± 0.15
2,CC(=O)NS(=O)(=O)c1ccc(N)cc1,0.978 ± 0.088
3,CC(=O)OC1CCC2(O)CC1(C)CCC1C2CC1(C)C (configuration not stated),1.06 ± 0.05
4,Cc1oc(=O)c2c(O)cccc2c1CO [8-Hydroxy-4-hydroxymethyl-3-methyl-isocumarin],0.925 ± 0.027
5,C(=C\c1ccccc1)/CN1CCN(C(c2ccccc2)c2ccccc2)CC1,1.09 ± 0.021
6,COc1c2occc2cc2ccc(=O)oc12,1.02 ± 0.089
7,COc1ccc2c(c1)OC/C(=C/c1ccc(O)c(O)c1)C2=O,1.01 ± 0.021
8,CC(=O)[C@H]1CC[C@H]2[C@@H]3CC=C4C[C@@H](O)CC[C@]4(C)[C@H]3CC[C@]12C,0.941 ± 0.023
9,COc1cc(OC)c(C(C)=O)c(O)c1C,0.977 ± 0.1

# System: SW480
# Test: as above
# Conditions: 5 µM; treatment time 24 h; reporter: 7TFP
# Outline: as §1
row,Structure (SMILES),cell viability
1,S=P(N1CC1)(N1CC1)N1CC1,1.01 ± 0.03
2,C#C[C@]1(O)CC[C@H]2[C@@H]3CCC4=C(CCC(=O)C4)[C@H]3CC[C@@]21C,0.913 ± 0.014
3,N=C(N)NCCCCN,1.02 ± 0.058
4,CS(=O)(=O)c1ccc(C2=C(c3ccccc3)C(=O)OC2)cc1,0.9705 ± 0.0035
5,CCC(=O)O[C@@H]1[C@@H](OC2C(C)/C=C/C(=O)OC(C)C(CO[C@@H]3O[C@H](C)[C@@H](OC(=O)CC)[C@@H](OC)[C@H]3OC)C3OC3/C=C/C(=O)C(C)(O)CC2C)O[C@@H](C)C[C@H]1OC (some centres not stated) [Chalcomycin B],1.11 ± 0.071
6,CC(=O)O[C@@H]1C[C@@]2(C)C(CC[C@@H]2C(C)=O)C2CCC3=CC(=O)CC[C@]3(C)C21 (some centres not stated),0.976 ± 0.024
7,O=C(O)CN1C(=O)c2cccc3cccc(c23)C1=O,1.005 ± 0.0071
8,C=C1c2c(Cl)ccc(O)c2C(=O)C2=C(O)[C@]3(O)C(=O)C(C(N)=O)=C(O)[C@@H](N(C)C)[C@@H]3[C@@H](O)[C@H]12.O=C(O)c1cc(S(=O)(=O)O)ccc1O,1.005 ± 0.0071
